Reference: the supplement of paper PMC12067093, “Discovery and optimisation of a covalent ligand for TRIM25 and its application to targeted protein ubiquitination” (Chemical Science, 2025)
About 21,000 targets were measured; listed, in parts, are those with the largest changes and a random draw of the rest.

Compound: Cc1cc(ccc1-c1ccccc1)C(=O)N1CCCN(CC1)C(=O)CCl [compound 10]
Assay: probe-labelled cysteine peptide fold change vs DMSO (competition) (log2 fold change); higher = less target engagement (more negative = stronger competition)
Details: 50 µM; THP-1; incubation time: 4 h
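Further: competitive profiling in live THP-1 cells: cysteine peptides tagged with an iodoacetamide desthiobiotin (IA-DTB) probe, intensity after compound treatment relative to DMSO-treated cells.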

UniProt P31939, sequence (P31939 whole entry, looked up): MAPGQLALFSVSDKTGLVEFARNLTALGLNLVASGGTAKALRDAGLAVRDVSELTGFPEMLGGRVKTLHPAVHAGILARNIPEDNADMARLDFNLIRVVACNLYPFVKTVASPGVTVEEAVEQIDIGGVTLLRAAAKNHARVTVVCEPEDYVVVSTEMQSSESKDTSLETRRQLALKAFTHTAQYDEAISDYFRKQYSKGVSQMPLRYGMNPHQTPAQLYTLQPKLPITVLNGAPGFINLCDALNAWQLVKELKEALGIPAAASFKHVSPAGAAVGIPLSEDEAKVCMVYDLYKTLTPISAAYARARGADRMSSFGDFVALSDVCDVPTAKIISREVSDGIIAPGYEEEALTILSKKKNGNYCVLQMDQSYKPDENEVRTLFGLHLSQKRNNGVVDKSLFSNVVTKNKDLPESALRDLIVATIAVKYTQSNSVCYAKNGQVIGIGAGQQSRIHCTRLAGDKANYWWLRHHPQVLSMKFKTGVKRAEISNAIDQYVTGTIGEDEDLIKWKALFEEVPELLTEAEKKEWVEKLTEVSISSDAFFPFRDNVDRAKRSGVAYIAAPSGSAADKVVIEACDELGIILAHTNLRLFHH
UniProt O60488, sequence (O60488 whole entry, looked up): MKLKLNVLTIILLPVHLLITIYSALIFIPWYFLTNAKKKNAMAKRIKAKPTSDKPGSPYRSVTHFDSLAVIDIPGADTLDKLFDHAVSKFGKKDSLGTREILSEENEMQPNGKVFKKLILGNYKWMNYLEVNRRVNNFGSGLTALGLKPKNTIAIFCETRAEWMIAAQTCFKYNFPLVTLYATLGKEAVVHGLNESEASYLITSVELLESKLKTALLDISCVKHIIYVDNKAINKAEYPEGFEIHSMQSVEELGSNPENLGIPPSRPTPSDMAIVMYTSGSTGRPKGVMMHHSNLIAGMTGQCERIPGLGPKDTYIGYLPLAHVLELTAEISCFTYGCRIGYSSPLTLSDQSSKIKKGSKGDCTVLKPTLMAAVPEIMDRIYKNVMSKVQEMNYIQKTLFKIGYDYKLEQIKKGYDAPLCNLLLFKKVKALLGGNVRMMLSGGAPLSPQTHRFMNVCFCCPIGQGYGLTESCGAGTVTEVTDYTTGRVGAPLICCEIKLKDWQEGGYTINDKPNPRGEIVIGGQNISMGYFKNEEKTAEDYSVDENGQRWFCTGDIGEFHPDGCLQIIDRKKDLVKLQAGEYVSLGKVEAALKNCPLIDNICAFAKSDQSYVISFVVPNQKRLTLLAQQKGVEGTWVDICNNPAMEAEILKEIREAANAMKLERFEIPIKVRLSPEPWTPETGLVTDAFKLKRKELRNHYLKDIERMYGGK
UniProt P54259, sequence (P54259 whole entry): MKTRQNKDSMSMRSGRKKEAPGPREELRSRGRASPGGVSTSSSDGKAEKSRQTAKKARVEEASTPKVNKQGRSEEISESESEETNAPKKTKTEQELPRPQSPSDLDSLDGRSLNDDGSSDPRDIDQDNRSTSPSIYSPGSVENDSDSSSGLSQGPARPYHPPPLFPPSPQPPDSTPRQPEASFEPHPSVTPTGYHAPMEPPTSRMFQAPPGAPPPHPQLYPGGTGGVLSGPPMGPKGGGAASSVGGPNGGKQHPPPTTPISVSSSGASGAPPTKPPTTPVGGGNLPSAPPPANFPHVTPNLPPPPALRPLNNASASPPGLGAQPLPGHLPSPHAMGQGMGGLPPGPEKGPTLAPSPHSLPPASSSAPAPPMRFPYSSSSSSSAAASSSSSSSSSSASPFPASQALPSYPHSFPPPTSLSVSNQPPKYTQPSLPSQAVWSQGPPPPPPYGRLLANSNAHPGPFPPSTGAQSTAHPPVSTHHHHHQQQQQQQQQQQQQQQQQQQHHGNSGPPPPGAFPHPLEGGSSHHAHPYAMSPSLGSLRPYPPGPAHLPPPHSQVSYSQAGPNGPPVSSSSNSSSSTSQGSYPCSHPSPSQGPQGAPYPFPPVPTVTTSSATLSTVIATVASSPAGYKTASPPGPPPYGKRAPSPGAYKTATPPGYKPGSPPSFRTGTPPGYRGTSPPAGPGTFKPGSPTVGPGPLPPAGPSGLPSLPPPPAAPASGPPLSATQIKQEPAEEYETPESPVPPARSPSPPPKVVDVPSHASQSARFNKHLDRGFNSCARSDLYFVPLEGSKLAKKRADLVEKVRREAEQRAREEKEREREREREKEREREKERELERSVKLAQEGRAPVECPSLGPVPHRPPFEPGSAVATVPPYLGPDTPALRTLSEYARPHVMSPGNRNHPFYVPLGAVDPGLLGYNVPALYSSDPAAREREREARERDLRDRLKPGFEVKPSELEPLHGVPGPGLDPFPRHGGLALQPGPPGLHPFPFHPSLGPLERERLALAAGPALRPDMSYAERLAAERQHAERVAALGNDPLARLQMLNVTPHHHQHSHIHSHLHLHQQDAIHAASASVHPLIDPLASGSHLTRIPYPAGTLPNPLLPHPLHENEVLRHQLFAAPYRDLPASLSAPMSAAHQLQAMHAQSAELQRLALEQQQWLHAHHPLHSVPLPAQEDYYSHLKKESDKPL
UniProt P51648, sequence (P51648 whole entry, looked up): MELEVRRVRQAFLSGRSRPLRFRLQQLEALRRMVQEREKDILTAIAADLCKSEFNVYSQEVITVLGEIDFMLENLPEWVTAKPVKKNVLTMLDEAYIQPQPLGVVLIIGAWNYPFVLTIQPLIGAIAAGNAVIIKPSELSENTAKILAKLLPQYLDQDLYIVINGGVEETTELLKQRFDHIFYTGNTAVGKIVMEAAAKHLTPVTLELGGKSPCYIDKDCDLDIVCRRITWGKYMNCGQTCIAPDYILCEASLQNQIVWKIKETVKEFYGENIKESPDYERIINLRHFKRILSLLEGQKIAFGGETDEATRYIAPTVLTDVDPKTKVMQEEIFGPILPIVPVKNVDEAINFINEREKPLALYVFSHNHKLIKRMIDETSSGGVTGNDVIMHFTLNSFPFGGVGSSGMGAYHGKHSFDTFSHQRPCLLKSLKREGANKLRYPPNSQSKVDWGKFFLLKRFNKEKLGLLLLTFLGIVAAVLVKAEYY
UniProt Q6NXE6, sequence (Q6NXE6 whole entry, looked up): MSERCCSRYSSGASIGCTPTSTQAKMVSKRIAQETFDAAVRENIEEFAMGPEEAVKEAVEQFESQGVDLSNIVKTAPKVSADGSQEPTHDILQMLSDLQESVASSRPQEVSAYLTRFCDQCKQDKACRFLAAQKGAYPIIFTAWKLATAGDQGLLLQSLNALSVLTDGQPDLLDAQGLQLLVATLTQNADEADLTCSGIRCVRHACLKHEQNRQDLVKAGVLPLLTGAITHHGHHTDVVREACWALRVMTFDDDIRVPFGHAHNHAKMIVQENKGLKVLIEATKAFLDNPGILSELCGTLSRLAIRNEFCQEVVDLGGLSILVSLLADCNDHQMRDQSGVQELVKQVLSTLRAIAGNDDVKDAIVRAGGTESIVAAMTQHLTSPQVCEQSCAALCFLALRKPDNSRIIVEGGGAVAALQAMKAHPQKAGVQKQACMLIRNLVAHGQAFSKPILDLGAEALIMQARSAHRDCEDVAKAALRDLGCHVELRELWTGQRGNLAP
UniProt P32121, sequence (P32121 whole entry, looked up): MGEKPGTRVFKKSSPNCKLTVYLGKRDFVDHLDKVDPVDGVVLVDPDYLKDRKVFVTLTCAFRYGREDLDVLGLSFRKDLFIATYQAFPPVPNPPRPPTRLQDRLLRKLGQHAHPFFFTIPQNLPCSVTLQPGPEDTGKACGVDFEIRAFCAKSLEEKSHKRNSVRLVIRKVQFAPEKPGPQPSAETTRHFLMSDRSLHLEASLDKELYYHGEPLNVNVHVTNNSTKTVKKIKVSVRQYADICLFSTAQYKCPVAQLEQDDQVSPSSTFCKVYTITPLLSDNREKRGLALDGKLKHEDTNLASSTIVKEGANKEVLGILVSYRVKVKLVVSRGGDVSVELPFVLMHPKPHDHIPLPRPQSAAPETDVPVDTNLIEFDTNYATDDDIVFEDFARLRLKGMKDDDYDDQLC
UniProt Q6UXV4, sequence (Q6UXV4 whole entry, looked up): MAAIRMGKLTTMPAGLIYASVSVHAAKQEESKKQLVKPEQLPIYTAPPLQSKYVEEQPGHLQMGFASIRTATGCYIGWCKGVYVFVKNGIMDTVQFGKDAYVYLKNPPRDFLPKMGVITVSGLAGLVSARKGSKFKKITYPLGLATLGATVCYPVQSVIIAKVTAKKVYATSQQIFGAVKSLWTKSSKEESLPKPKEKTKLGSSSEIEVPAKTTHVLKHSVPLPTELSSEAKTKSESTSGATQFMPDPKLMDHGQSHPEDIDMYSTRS
UniProt Q93050, sequence (Q93050 whole entry, looked up): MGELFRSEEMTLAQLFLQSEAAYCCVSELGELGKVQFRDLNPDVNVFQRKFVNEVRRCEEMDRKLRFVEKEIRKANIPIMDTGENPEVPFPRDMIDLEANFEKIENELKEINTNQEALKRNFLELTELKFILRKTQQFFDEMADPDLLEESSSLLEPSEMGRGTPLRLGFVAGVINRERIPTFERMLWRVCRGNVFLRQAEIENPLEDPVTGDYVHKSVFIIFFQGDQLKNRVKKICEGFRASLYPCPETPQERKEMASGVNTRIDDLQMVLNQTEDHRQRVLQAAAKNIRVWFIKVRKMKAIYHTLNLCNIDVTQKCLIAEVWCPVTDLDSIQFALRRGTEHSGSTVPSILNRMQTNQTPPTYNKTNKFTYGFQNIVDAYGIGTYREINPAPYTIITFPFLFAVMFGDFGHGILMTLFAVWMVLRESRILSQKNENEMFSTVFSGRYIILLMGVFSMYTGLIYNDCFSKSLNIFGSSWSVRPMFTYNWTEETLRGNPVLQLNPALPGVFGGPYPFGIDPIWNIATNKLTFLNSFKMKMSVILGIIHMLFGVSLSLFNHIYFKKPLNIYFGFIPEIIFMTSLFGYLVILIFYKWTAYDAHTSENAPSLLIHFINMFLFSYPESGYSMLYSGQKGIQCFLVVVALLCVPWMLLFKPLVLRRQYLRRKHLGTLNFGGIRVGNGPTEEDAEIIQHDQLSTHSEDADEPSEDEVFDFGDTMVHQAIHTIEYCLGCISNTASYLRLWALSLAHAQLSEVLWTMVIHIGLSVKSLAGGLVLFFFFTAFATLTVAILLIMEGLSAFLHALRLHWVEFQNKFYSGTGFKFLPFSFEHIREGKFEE

Row | Target | probe-labelled cysteine peptide fold change
1 | ATP6V0A1_Q93050_58_RCEEMDR (UniProt Q93050) | 0.183
2 | ARRB2_P32121_126_KLGQHAHPFFFTIPQNLPCSVTLQPGPEDTGK (UniProt P32121) | -0.146
3 | ARHGEF6_Q15052_530_IVVHCNNNQDFQEWLEQLNR (UniProt Q15052) | 0.158
4 | ANKHD1_Q8IWZ3_1716_GGCNITAIQDVTGAHIDVDK (UniProt Q8IWZ3) | 0.0508
5 | ALDOA_P04075_178_YASICQQNGIVPIVEPEILPDGDHDLKR (UniProt P04075) | -0.12
6 | ADAM9_Q13443_539_DCFIEVNSK (UniProt Q13443) | -0.137
7 | ADK_P55263_160_SLIANLAAANCYKK (UniProt P55263) | -1.01
8 | ATP13A1_Q9HD20_410_ATTGLKPVDSGCVAYVLR (UniProt Q9HD20) | 0.0894
9 | ATM_Q13315_2770_SGVLEWCTGTVPIGEFLVNNEDGAHKR (UniProt Q13315) | -0.152
10 | APOOL_Q6UXV4_74_TATGCYIGWCK (UniProt Q6UXV4) | -1.75
11 | ACTR3_P61158_8+12_LPACVVDCGTGYTK (UniProt P61158) | -0.313
12 | AGL_P35573_767_EVPQMCIPGKIEEVVLEAR (UniProt P35573) | -0.537
13 | ACSL4_O60488_221_TALLDISCVK (UniProt O60488) | 0.0446
14 | ACSL3_O95573_85_SVNSLDGLASVLYPGCDTLDK (UniProt O95573) | 0.289
15 | ANKFY1_Q9P2R3_742_AIDENNEPTACFLIR (UniProt Q9P2R3) | -0.213
16 | ALDH1L1_O75891_537_YFAGWCDK (UniProt O75891) | -0.223

Row | Target | probe-labelled cysteine peptide fold change
17 | ARMC6_Q6NXE6_121_FCDQCK (UniProt Q6NXE6) | -0.663
18 | ALDH3A2_P51648_226_DCDLDIVCR (UniProt P51648) | -0.00592
19 | ANKRD17_O75179_564_AGADIELGCSTPLMEAAQEGHLELVK (UniProt O75179) | -0.0606
20 | AGL_P35573_126_VGADNHVLPLDCVTLQTFLAK (UniProt P35573) | 0.0379
21 | AGL_P35573_486_ELICWGDSVK (UniProt P35573) | 0.033
22 | AP2B1_P63010_565_PLISEETDLIEPTLLDELICHIGSLASVYHKPPNAFVEGSHGIHR (UniProt P63010) | -0.142
23 | ADAR_P55265_851_CFNTLTNSFQPSLLGR (UniProt P55265) | 0.166
24 | ANKFY1_Q9P2R3_389_TPLHVSIMAGNEYVFSQLLQCK (UniProt Q9P2R3) | 0.15
25 | ATIC_P31939_101_VVACNLYPFVK (UniProt P31939) | 0.0511
26 | ATM_Q13315_2323_KLDASCAANNPSLK (UniProt Q13315) | -0.242
27 | ATP6V1B2_P21281_425_DHADVSNQLYACYAIGK (UniProt P21281) | 0.207
28 | ATP6V1A_P38606_138_WDFTPCK (UniProt P38606) | -3.27
29 | ATRX_P46100_235_WCAEGGNLICCDFCHNAFCK (UniProt P46100) | -0.0739
30 | ALDH1B1_P30837_169_TIPMDGQHFCFTR (UniProt P30837) | -0.131
31 | ATN1_P54259_851_APVECPSLGPVPHRPPFEPGSAVATVPPYLGPDTPALR (UniProt P54259) | -0.422
